40 compounds from PubChem BioAssay (EPA / NIEHS) can be followed below.

The structures appear in SMILES notation. Activity calls are given as the source filed them. The calls were made as follows: active = hit-call score of the fitted dose curve at least 0.9, where 1 is the maximum; inactive = score below 0.9.

This experiment can be described thus: APR_HepG2_CellCycleArrest_1hr: Apredica 1-hour HepG2 Assay for Cell Cycle Arrest (AID 2282666). The following applies: high-content imaging, actives raise or lower the signal. Here is the method:
APR_HepG2_1hr is a cell-based, multiplexed-readout assay that uses HepG2, a human liver cell line, with measurements taken at 1 hour after chemical dosing in a 384-well plate.APR_HepG2_CellCycleArrest_1hr is one of 10 assay component(s) measured or calculated from the APR_HepG2_1hr assay. It is designed to make measurements of cell phenotype, a form of morphology reporter, as detected with fluorescence intensity signals by HCS Fluorescent Imaging technology.Data from the assay component APR_HepG2_CellCycleArrest_1hr was analyzed into 1 assay endpoint. This assay endpoint, APR_HepG2_CellCycleArrest_1hr, was analyzed with bidirectional fitting relative to DMSO as the negative control and baseline of activity. Using a type of morphology reporter, measures of all nuclear dna for gain or loss-of-signal activity can be used to understand the signaling at the pathway-level as they relate to the gene . Furthermore, this assay endpoint can be referred to as a primary readout, because this assay has produced multiple assay endpoints where this one serves a signaling function. To generalize the intended target to other relatable targets, this assay endpoint is annotated to the cell cycle intended target family, where the subfamily is arrest.
Cells were treated with dimethyl sulfoxide (DMSO) as a solvent control at a final concentration of 0.5% v/v or with compounds in DMSO with a resulting final DMSO concentration of 0.5% v/v. Compound treatment was done at concentrations of 0.39, 0.78, 1.56, 3.12, 6.24, 12.5, 25, 50, 100, and 200 uM in duplicate on each plate. Cells were treated with compounds for 1, 24, or 72 hr. Carbonyl […] m-chloro-phenylhydrazone (CCCP) and taxol were used as positive controls for mitochondrial function and cytoskeletal stability, respectively; DMSO served as the negative control for this experiment. Cells were fixed by the direct addition of 50 uL formaldehyde in Hank's Balanced Salt Solution (HBSS) to a final concentration of 3.7%. After incubation in the fixation medium for 30 min at room temperature (293-298 K), cells were rinsed twice with HBSS and treated with cell permeabilization buffer (16 uL of 0.5% Triton X-100) for 10 min at room temperature (293-298 K) before labeling. For mitochondrial membrane potential and mitochondrial measurements, pre-fixed cells were incubated with 50 uL of MitoTracker Red CMXRos (Invitrogen) at a concentration of 250 nM for 30 min before fixation. In the remaining cases, post-fixed cells were labeled by incubation with a multiplexed mixture of primary antibodies in HBSS for 60 min at room temperature (293-298 K) to detect immunoreactivity of c-Jun (1:500), phospho-histone H3 (1:100), phospho-histone H2A.x (1:200), p53 (1:400), alpha-tubulin (1:200) and Hoechst 33342 (2 ug/mL). Cells were labeled for multiplexed imaging on two separate plates: a) Hoechst 33342, MitoTracker Red, phospho-histone H3, and alpha-tubulin, and b) Hoechst 33342, phospho-histone H2A.x, and c-Jun. A final rinse with HBSS (50 uL) was performed before analysis. The primary and secondary antibodies for the proteins were phospho-histone H3 (rabbit anti-phospho-histone H3 and FITC-donkey anti-rabbit IgG), phospho-histone H2A.x (mouse anti-phospho-histone H2A.x and FITC-donkey anti-mouse IgG), c-Jun (rabbit anti-phospho-c-Jun and Cy3-donkey anti-rabbit IgG), p53 (sheep anti-p53 and Cy5-donkey anti-sheep IgG), alpha-tubulin (mouse anti-alpha-tubulin and Cy5-donkey anti-mouse IgG). These antibodies are available as the CellCiphr HepG2 assay kit (Millipore).Digital images of each well were captured using a Cellomics ArrayScan VTI (Thermo Scientific Cellomics) (0.8 NA objective, 0.63x optical coupler, and XF-93 filter set) at 20x magnification. The images were acquired using the autofocus feature of the ArrayScan instrument, which entails the following steps. First, the camera focuses on channel 1 (Hoechst 33342), where nuclei are identified. Second, a Z offset of 1 um is used for capturing mitochondria (MitoTracker Red). […]
In the case of `COP(=O)(NC(C)=O)SC` (stereo not given), the result was inactive.
As to `C#CC(C)(C)NC(=O)c1cc(Cl)cc(Cl)c1`, the call was inactive.
Then `CCc1cccc(CC)c1N(COC)C(=O)CCl`, with “inactive”; and `CC(C)N(C(=O)SCC(Cl)=C(Cl)Cl)C(C)C`, with “inactive”.
The value for `CCOP(=S)(OCC)OC(Cl)C(Cl)(Cl)Cl` (stereo not given) was “inactive”; that for `CNc1cnn(-c2cccc(C(F)(F)F)c2)c(=O)c1Cl` was “inactive”; that for `CN(C)NC(=O)CCC(=O)O` was “inactive”.
The value for `COc1cc(OC)nc(Sc2cccc(Cl)c2C(=O)O)n1` was “inactive”; that for `Cc1cc(C2CC2)nc(Nc2ccccc2)n1` was “inactive”.
As to `CN(C)C(=O)Nc1cccc(C(F)(F)F)c1`, the result was inactive.
Take `COP(=O)(OC)SCn1c(=O)oc2cc(Cl)cnc21`: the compound was classed as inactive.
Then `CC(C)[C@H](C(=O)O[C@H](C#N)c1cccc(Oc2ccccc2)c1)c1ccc(Cl)cc1`, with “inactive”; and `COP(=O)(OC)OC(Br)C(Cl)(Cl)Br` (stereo not given), with “inactive”; and `CC(COc1ccc(Oc2ccccc2)cc1)Oc1ccccn1` (stereo not given), with “inactive”.
The value for `CCOP(=S)(OCC)Oc1ccc2c(C)c(Cl)c(=O)oc2c1` was “inactive”; that for `CC1=NNC(=O)N(/N=C/c2cccnc2)C1` was “inactive”; that for `CCOP(=S)(OCC)Oc1ccc([N+](=O)[O-])cc1` was “inactive”.
On to `CCc1cnc(C2=NC(C)(C(C)C)C(=O)N2)c(C(=O)O)c1` (stereo not given), for which the outcome was inactive.
The value for `CC[C@H](C)[C@H]1O[C@]2(C=C[C@@H]1C)C[C@@H]1C[C@@H](C/C=C(\C)[C@@H](O[C@H]3C[C@H](OC)[C@@H](O[C@H]4C[C@H](OC)[C@@H](NC)[C@H](C)O4)[C@H](C)O3)[C@@H](C)/C=C/C=C3\CO[C@@H]4[C@H](O)C(C)=C[C@@H](C(=O)O1)[C@]34O)O2` was “inactive”; that for `CCC(CC)Nc1c([N+](=O)[O-])cc(C)c(C)c1[N+](=O)[O-]` was “inactive”.
Consider `CNC(=O)ON=C(SC)C(=O)N(C)C`, for which the compound was classed as inactive.
The value for `CN(C)[C@@H]1C(=O)C(C(N)=O)=C(O)[C@@]2(O)C(=O)C3=C(O)c4c(O)cccc4[C@@](C)(O)[C@H]3[C@H](O)[C@@H]12` was “inactive”.
The value for `CCOP(=S)(Oc1cnc(C(C)(C)C)nc1)OC(C)C` (stereo not given) was “inactive”; that for `FC(F)C(F)(F)OCC(Cn1cncn1)c1ccc(Cl)cc1Cl` (stereo not given) was “inactive”.
The value for `CCOP(=S)(OCC)SCCSCC` was “inactive”.
With `CC1(C(=O)Nc2ccc(O)c(Cl)c2Cl)CCCCC1`, the outcome was inactive.
Consider `COc1cccc(C(=O)NN(C(=O)c2cc(C)cc(C)c2)C(C)(C)C)c1C`, for which the outcome was inactive.
Then `CCOP(=O)(SC(C)CC)N1CCSC1=O` (stereo not given), with “inactive”; and `CSc1nc(NC(C)C)nc(NC(C)C)n1`, with “inactive”; and `C#CCC1=C(C)C(OC(=O)C2C(C=C(C)C)C2(C)C)CC1=O` (stereo not given), with “inactive”.
As for `CCCSP(=O)(OCC)Oc1ccc(Br)cc1Cl` (stereo not given), the compound was classed as inactive.
Take `CCOP(=O)(NC(C)C)Oc1ccc(SC)c(C)c1` (stereo not given): the compound was called inactive.
The value for `S=C1NCCN1` was “inactive”; that for `C[Si](Cn1cncn1)(c1ccc(F)cc1)c1ccc(F)cc1` was “inactive”.
For the compound `CON=C(C(=O)OC)c1ccccc1CON=C(C)c1cccc(C(F)(F)F)c1`, the outcome was inactive.
For `Nc1nc(N)nc(NC2CC2)n1`, the result was inactive.
The value for `C=C(C)[C@H]1Cc2c(ccc3c2O[C@@H]2COc4cc(OC)c(OC)cc4[C@@H]2C3=O)O1` was “inactive”; that for `O=c1ccc(=O)[nH][nH]1` was “inactive”.
As to `CC(C)=CC1C(C(=O)OCN2C(=O)C3=C(CCCC3)C2=O)C1(C)C` (stereo not given), the compound was classed as inactive.
The value for `O=C(O)c1cc(Oc2ccc(C(F)(F)F)cc2Cl)ccc1[N+](=O)[O-]` was “inactive”.
